# Sampled rows, rich in hits. Any-hit rate of the full collection: about 0.97%.
# TcdB GH inh = TcdB glycohydrolase inhibitors, primary screen, biochemical, single point, plate reader; TcdB glycohydrolase enzymatic assay; inhibition, % at 9.99 µM; hit rate 0.24% among 350,000; AID 652162, 2013; in the data active = inhibition above about 10%
# FadD28 binding = inhibitors of FadD28 bisubstrate probe binding, primary screen, biochemical, fluorescence polarization, single point. Mycobacterium tuberculosis FadD28 fatty-acid-AMP ligase. inhibition, % at 12.5 µM. hit rate 0.22% among 360,000; in the data active = inhibition above about 8.5%, passing the limit was not always enough
# Mtb BioA inh = M. tuberculosis BioA enzyme inhibitors, primary screen, biochemical, plate reader, single point, HTS | purified M. tuberculosis BioA enzyme | inhibition, % at 9.99 µM | hit rate 0.096% among 360,000; in the data active = inhibition above about 40%
# Rv3671c inh = Rv3671c serine protease inhibitors, primary screen, biochemical, fluorescence polarization, M. tuberculosis H37Rv; AID 2606, 2010; hit rate 0.048% among 320,000; P9WHR9; inhibition, % at 5.96 µM; in the data active = inhibition above about 38%;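 note: extracellular domain of Rv3671c used as enzyme; 0% = enzyme with DMSO and 100% = no enzyme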
# RecA splice inh = Mtb RecA intein splicing inhibitors, primary screen, biochemical, fluorescence, HTS; hit rate 0.75% among 290,000; cell-free RecA intein splicing; inhibition, % (test concentration not listed); in the data active = inhibition above about 30%;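 note: 0% = vehicle wells and 100% = reference inhibitor control wells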
# UGM FP inh = M. tuberculosis UGM enzyme inhibitors, primary screen, biochemical, fluorescence polarization, single point. UDP-galactopyranose mutase (Mycobacterium tuberculosis (strain ATCC 25618 / H37Rv)), …. purified UGM, fluorescence polarization probe displacement. inhibition, % at 10 µM. hit rate 0.06% among 320,000; in the data active = inhibition above about 10%, passing the limit was not always enough
# Starred values were filed as active, the others as inactive; x = not tested or not shown.
SMILES,TcdB GH inh,FadD28 binding,Mtb BioA inh,Rv3671c inh,RecA splice inh,UGM FP inh
O=C(NNC(=O)C1CCCCC1)c1ccco1,2.0,-4.2,x,2.1,2.3,2.3
CC(=O)N(C)Cc1ccc(C(=O)CCl)cc1,2.0,-0.3,x,5.4,37.0*,2.3
COCc1[nH]nc2c1C(c1ccccc1F)C(C#N)=C(N)O2 (stereo unspecified),x,-1.9,-1.5,-10.4,35.0*,2.8
CCNC(=O)[C@H]1[C@H](CO)[C@H]2Cn3c(ccc(-c4cccnc4)c3=O)[C@H]2N1Cc1ccc2c(c1)OCO2,1.0,x,18.0,x,x,x
Fc1cccc(NC(=S)NNc2ccccc2)c1,-0.8,-0.2,2.2,-1.9,3.6,-1.6
COCCNC(=O)C[C@@H]1C[C@H]2c3cc(NC(=O)c4cccnc4)ccc3O[C@H]2[C@H](CO)O1,-0.8,x,11.4,x,x,x
CCn1nc([N+](=O)[O-])c(C(C#N)c2nc3cc(C(F)(F)F)ccc3s2)c(Cl)c1=O (stereo unspecified),x,45.4*,-3.8,22.5,3.7,2.7
CCOC(=O)c1c(NC(=O)/C=C\C(=O)O)sc(C)c1-c1ccccc1,-1.8,-4.3,x,5.1,56.3*,1.8
CCc1c(C(=O)NNC(=S)Nc2ccc(S(=O)(=O)Nc3ncccn3)cc2)csc1C,0.1,9.6*,-0.4,2.3,-0.6,2.8
C[C@@H]1CN([C@@H](C)CO)C(=O)Cc2cc(NC(=O)Nc3ccc(F)cc3)ccc2O[C@H]1CN(C)C(=O)Nc1ccc2c(c1)OCO2,0.8,x,-0.4,x,x,x
CNC(C)Cc1ccccc1Sc1ccc(O)cc1 (stereo unspecified),x,-3.5,6.4,-2.7,-7.4,1.2
C[C@@H]1CN([C@H](C)CO)S(=O)(=O)c2ccc(-c3ccncc3)cc2O[C@@H]1CN(C)Cc1ccc(Oc2ccccc2)cc1,11.2*,x,-0.7,x,x,x
CCN(CC(=O)Nc1c(F)cccc1F)C(=O)Cc1ccccc1,1.3,9.7*,1.0,-1.0,0.6,2.5
O=C(CN1C(=O)S/C(=C\c2ccccc2)C1=O)Nc1cc([N+](=O)[O-])ccc1O,0.3,17.6*,7.6,0.2,4.4,-0.5
C[C@@H]1CN([C@@H](C)CO)C(=O)c2cc(NS(=O)(=O)c3ccc(F)cc3)ccc2O[C@@H](C)CCCCO[C@@H]1CN(C)C(=O)Nc1cccc2ccccc12,-0.7,x,-0.3,x,x,x
CC(=O)Nc1ccc2c(c1)C(=O)N(C)[C@@H]1CC[C@H](CC(=O)NCC3CC3)O[C@H]1CO2,-1.5,x,-3.6,x,x,x
COc1ccc(S(=O)(=O)N(C)C[C@@H]2Oc3ccc(NC(=O)NC(C)C)cc3C(=O)N([C@H](C)CO)C[C@@H]2C)cc1,x,x,0.4,x,x,x
CCN(CC(=O)Nc1c(F)cccc1F)C(=O)CN1C(=O)c2ccccc2C1=O,2.0,-2.5,-3.0,5.1,-2.3,-1.7
COCc1[nH]nc2c1C(c1ccc(OC)cc1)C(C#N)=C(N)O2 (stereo unspecified),x,-1.7,0.2,-4.5,58.4*,2.3
CCOC(=O)/C(C#N)=C1/SC(C)C(=O)N1c1ccc(Br)cc1 (stereo unspecified),x,-1.8,3.9,-8.6,31.7*,-0.2
O=C(NCC[C@H]1CC[C@H](NC(=O)C2CC2)[C@H](CO)O1)c1ccc(F)cc1,-1.2,x,-2.7,x,x,x
CC(C)Cc1cc(C(=O)N2CCCC(CO)(Cc3ccc(F)cc3)C2)no1 (stereo unspecified),10.6*,-1.9,x,3.0,-1.2,-1.5
Cc1nn(Cc2ccccc2)c(Cl)c1/C=N/NC(=O)c1cccnc1,1.2,-1.2,103.9*,-7.2,-0.5,-2.2
C[C@@H]1CN([C@H](C)CO)S(=O)(=O)c2ccc(C#CCC3CCCC3)cc2O[C@@H]1CN(C)C,-0.1,x,9.5,x,x,x
CC(=O)NC1C(=O)N(CCN2CCOCC2)c2ccc(C)cc21 (stereo unspecified),x,-2.3,x,17.4,65.5*,0.6
C[C@H](CO)N1C[C@H](C)[C@@H](CN(C)C(=O)Nc2ccc(F)cc2)OCCCC[C@H](C)Oc2ccc(NC(=O)NC3CCCCC3)cc2C1=O,1.1,x,0.2,x,x,x
Cn1c(=O)c2c(ncn2Cc2ccc(Cl)cc2)n(C)c1=O,1.7,15.8*,x,-2.9,8.4,0.3
COC(=O)C(Cc1ccccc1)NC(=O)CSc1nc(C)cc(=O)[nH]1 (stereo unspecified),22.0*,-0.1,0.3,-2.6,0.1,0.9
